Assay results: the supplement of paper PMC11732987, “Enantioselective OTUD7B fragment discovery through chemoproteomics screening and high-throughput optimisation” (Communications Chemistry, 2025)

Key:
Assay in all cases: log2 ratio of Biotin-Ahx-Ub-VS probe labelling (fragment/DMSO); higher = less target engagement (more negative = stronger competition), active = hit call of the paper (q ≤ 0.05, log2 ratio ≤ -1)
Settings in all cases: compound concentration: 200 uM; treatment time: 3 h
[1] = target: T1, ALG13 (UniProt Q9NP73)
T1 sequence (whole entry): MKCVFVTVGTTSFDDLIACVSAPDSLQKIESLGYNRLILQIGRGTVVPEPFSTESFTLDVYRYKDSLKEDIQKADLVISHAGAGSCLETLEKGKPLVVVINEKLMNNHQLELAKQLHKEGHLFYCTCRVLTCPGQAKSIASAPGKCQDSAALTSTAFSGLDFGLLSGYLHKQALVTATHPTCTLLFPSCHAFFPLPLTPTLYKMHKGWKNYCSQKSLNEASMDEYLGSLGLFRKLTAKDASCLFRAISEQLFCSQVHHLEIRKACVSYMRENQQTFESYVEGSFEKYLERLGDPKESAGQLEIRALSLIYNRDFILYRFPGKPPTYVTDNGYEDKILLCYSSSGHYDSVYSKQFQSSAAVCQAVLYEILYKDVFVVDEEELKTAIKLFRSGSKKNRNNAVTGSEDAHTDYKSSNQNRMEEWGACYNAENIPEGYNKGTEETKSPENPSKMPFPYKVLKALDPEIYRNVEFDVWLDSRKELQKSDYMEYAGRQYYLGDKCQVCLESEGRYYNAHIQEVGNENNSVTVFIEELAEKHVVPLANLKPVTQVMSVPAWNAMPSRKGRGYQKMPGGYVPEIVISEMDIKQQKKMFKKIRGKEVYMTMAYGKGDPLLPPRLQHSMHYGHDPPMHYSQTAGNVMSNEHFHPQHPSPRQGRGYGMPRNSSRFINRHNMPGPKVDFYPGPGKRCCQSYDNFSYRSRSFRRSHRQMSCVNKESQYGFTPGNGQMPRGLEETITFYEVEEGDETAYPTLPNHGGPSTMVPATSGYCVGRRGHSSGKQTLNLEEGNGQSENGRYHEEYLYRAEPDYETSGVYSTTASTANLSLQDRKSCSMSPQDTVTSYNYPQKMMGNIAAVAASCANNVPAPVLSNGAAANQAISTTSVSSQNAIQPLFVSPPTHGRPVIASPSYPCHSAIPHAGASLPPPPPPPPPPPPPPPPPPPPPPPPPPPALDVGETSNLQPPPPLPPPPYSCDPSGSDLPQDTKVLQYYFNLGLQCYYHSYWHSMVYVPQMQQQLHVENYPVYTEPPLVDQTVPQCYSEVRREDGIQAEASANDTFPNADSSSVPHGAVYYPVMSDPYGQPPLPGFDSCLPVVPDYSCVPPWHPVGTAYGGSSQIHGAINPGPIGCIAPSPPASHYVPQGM
In short: (§1)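 Fragment (200 µM) or vehicle was incubated for 3 h with triplicate HEK293T lysate samples of 495 µg, which were then treated with Biotin-Ahx-Ub-VS at 0.5 µM final for 1 h. Labelled DUBs were enriched on NeutrAvidin, digested with LysC and trypsin, and analysed by diaPASEF LC-MS/MS. Values are average log2 fragment/vehicle ratios from an unpaired t-test on global-median-normalised Spectronaut label-free quantities, using proteins with ≥2 unique peptides.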

[2] = target: ATXN3 (UniProt P54252)
Chain of ATXN3 (P54252 whole entry): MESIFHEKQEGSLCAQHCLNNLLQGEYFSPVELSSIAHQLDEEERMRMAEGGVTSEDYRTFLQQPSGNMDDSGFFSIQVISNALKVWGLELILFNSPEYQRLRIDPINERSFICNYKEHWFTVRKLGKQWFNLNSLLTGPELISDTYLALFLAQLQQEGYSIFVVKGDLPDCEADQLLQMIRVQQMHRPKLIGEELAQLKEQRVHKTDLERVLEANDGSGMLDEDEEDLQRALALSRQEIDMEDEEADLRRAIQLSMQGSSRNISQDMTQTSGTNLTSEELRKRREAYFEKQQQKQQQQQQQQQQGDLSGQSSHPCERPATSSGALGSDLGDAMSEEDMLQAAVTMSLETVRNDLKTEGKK
In short: as §1

[3] = target: T2, BAP1 (UniProt Q92560)
T2 sequence (whole entry): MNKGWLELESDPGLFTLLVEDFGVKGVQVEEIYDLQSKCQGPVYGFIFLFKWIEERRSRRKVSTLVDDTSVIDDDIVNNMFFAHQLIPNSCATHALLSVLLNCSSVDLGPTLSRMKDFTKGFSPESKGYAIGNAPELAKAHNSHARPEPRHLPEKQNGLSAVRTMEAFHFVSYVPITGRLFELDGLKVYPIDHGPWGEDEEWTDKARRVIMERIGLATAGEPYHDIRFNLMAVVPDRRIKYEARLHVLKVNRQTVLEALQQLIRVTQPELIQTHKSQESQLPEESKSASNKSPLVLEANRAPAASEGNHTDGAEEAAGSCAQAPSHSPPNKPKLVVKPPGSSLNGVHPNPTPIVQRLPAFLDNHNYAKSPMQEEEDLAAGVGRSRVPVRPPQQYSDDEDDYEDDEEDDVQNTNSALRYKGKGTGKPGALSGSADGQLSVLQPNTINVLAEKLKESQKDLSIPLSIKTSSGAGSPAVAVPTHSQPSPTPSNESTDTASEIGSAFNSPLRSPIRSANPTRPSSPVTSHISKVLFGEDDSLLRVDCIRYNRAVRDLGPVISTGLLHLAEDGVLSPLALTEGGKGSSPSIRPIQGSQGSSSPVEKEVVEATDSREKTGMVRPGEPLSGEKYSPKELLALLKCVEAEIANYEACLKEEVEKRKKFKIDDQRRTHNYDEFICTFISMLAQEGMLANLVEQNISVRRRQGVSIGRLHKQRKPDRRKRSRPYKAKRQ
In short: as §1

[4] = target: EIF3F (UniProt O00303)
Chain of EIF3F (O00303 whole entry): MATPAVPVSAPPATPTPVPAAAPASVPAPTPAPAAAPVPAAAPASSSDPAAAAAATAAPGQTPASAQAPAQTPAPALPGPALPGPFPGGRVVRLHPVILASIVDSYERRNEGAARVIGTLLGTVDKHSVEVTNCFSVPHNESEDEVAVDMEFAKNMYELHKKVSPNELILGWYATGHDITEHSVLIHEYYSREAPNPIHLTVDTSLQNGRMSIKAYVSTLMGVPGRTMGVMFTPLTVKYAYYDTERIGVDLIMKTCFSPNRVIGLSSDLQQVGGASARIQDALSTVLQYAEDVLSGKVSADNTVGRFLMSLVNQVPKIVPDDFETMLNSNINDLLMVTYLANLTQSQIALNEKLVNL
In short: as §1

[5] = target: EIF3H (UniProt O15372)
Chain of EIF3H (O15372 whole entry): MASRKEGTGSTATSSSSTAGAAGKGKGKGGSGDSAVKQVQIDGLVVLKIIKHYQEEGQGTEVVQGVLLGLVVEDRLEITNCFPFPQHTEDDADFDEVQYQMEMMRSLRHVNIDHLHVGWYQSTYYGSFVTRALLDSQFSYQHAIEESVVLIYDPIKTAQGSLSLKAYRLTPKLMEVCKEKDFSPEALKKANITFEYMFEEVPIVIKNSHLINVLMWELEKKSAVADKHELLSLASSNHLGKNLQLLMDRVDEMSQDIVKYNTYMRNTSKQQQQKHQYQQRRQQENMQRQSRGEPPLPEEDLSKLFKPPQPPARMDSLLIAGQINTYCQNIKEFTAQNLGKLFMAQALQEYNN
In short: as §1

[6] = target: T3, FAM105A (UniProt Q9NUU6)
T3 sequence (whole entry): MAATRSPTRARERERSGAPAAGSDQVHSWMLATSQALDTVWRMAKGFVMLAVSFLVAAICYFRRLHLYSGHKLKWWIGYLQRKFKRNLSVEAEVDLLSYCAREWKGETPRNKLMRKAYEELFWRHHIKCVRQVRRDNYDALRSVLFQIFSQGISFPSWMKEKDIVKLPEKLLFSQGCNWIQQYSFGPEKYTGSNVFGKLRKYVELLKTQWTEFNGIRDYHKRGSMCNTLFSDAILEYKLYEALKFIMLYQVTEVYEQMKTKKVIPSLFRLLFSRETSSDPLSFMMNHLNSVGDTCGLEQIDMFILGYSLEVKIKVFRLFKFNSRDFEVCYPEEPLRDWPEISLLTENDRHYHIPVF
In short: as §1

[7] = target: OTUB1 (UniProt Q96FW1)
Chain of OTUB1 (Q96FW1 whole entry): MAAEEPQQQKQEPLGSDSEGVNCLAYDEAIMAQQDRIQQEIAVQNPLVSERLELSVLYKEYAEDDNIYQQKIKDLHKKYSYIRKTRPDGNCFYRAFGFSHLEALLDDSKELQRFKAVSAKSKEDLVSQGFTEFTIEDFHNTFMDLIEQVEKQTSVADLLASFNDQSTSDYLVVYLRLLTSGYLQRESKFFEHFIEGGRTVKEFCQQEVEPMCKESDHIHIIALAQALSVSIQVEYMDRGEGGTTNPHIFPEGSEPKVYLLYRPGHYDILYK
In short: as §1

[8] = target: T4, OTUD4 (UniProt Q01804)
T4 sequence (whole entry): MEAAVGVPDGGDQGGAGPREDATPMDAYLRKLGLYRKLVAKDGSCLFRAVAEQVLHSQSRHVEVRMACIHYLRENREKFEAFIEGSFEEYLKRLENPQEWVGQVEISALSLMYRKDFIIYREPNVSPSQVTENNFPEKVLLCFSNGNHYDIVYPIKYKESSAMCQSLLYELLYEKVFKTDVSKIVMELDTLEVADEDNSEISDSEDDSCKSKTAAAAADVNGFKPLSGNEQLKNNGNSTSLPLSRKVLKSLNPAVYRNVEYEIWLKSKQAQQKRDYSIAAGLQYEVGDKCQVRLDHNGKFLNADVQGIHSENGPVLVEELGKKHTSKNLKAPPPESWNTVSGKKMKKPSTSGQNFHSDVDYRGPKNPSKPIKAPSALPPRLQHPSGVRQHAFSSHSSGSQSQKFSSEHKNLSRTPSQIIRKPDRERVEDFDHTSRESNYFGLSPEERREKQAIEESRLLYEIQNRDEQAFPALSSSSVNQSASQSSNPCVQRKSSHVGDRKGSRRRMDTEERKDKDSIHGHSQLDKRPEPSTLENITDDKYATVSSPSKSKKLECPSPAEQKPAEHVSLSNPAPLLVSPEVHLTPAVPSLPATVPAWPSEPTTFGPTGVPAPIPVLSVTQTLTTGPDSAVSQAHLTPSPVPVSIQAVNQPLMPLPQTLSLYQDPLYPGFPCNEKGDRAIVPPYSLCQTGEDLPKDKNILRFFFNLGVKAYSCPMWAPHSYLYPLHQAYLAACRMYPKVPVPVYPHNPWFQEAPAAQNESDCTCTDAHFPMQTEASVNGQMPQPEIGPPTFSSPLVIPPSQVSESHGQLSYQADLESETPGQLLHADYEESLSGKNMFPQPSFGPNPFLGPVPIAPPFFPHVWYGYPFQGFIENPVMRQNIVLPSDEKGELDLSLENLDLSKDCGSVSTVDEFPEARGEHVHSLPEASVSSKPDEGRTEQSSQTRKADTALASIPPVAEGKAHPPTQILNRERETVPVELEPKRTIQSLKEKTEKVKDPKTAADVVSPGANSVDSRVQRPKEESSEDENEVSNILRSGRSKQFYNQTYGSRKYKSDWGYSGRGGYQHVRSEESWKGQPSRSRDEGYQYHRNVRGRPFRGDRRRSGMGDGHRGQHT
In short: as §1

[9] = target: T5, OTUD5 (UniProt Q96G74)
T5 sequence (whole entry): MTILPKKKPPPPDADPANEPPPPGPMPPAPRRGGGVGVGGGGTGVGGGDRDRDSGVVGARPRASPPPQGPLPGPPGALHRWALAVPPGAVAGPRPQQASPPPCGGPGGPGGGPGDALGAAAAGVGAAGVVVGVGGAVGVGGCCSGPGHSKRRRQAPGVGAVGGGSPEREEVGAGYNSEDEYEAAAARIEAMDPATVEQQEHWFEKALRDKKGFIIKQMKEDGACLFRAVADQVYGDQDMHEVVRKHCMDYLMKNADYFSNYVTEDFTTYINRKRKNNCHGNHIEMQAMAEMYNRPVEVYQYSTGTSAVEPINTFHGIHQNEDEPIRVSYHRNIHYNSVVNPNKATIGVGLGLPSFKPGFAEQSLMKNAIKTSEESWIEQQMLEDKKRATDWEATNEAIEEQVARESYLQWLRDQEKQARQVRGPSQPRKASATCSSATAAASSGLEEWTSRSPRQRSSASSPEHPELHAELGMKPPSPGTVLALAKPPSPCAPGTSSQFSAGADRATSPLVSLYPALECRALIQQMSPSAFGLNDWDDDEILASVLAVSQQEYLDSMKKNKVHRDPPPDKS
In short: as §1

Measured: log2 ratio of Biotin-Ahx-Ub-VS probe labelling

Cc1cc(C(=O)NC2CCN(C(=O)CCl)CC2)no1
inactive: [1] 0.0715 | [2] -0.572 | [3] -0.339 | [4] -0.05 | [5] 0.0609 | [6] 0.133 | [7] -0.0459 | [8] -0.297 | [9] -0.298
